From PubChem BioAssay (NCATS)
Inconclusive results are not listed. Values without a mark were called inactive. Calls of active or inactive are those of the source. The call rests on the fitted dose curve; in most records, active means well fitted activation curve with a large enough effect; inconclusive means small, poorly fitted or top-dose-only effect; inactive means no such curve, though single readings can be large or run the other way.

Biological target: Rap guanine nucleotide exchange factor 3 (Homo sapiens) (UniProt O95398)
Experiment: Confirmatory qHTS for agonist of cAMP-regulated guanine nucleotide exchange factor 3 (EPAC1) (AID 1645881); further: nearly all actives have a fitted effect of over 75% in size;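 on activation: EPAC1 catalysed release of BODIPY-GDP from Rap1B seen as fluorescence loss; 100% = effect of cAMP agonist control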
Conditions: EPAC1 Rap1B BODIPY-GDP exchange fluorescence; series mostly up to 154 µM; activation: at the top concentration
Potency means the concentration at half of the fitted maximal effect.

Sequence of Rap guanine nucleotide exchange factor 3 (Homo sapiens) (O95398 whole entry, looked up): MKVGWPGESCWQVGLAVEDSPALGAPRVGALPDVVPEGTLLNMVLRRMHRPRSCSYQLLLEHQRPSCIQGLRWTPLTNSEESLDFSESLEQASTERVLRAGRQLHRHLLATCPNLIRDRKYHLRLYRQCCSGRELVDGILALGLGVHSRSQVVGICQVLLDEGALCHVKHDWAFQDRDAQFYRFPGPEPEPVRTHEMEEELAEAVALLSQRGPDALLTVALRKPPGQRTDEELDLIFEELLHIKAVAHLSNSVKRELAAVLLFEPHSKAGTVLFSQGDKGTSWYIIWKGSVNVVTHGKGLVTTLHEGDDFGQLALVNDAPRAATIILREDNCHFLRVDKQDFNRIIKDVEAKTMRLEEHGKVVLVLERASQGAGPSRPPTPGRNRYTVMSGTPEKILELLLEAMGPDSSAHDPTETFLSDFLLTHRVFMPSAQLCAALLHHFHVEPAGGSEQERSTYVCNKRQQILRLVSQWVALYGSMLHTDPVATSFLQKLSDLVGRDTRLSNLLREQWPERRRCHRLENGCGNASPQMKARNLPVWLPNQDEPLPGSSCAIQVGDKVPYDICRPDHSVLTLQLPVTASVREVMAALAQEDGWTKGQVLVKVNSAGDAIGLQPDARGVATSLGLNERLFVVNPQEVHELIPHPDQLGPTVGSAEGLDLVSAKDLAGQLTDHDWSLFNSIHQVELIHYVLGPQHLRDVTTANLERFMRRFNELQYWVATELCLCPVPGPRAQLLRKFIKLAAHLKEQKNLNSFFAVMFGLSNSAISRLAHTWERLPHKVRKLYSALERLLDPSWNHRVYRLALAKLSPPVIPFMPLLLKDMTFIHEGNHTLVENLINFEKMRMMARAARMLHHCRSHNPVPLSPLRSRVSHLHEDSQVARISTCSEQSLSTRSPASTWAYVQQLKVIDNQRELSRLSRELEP

Row | SMILES | activation [%] | Potency
1 | Cc1ccccc1C(=O)Nc1sc2c(c1C(=O)N1CCCCC1)CCC(C)C2 (stereo not given) | 9.45 | 
2 | CCSc1nc2c([nH]c3ccccc32)c(=O)n1-c1cccc(OC)c1 | -4.58 | 
3 | CN(C)C(=O)c1cccc(-c2cnc3c(NC=O)cc(-c4ccccc4Cl)cn23)c1 | 3.34 | 
4 | CCCN(CC(=O)Nc1ccccc1OC)C(=O)c1cccc(S(=O)(=O)Nc2ccc(OC)cc2)c1 | 4.26 | 
5 | CCCCn1c(COc2cccc(OC)c2)nc2ccccc21 | 19.7 | 
6 | Cc1ccc(OCC(=O)Nc2ccc(Cl)c(-c3nc4ccccc4[nH]3)c2)cc1C | 4.45 | 
7 | COc1cccc(C(=O)Nc2ccc(NC(=O)c3ccco3)c(Cl)c2)c1 | -2.09 | 
8 | CC(=O)c1ccc(OCc2nnn(CC(=O)NS(=O)(=O)c3ccc(C)cc3)c2-c2ccccc2)cc1 | 13.8 | 
9 | Cc1ccc(C(=O)N2CCc3cc(CNC(=O)CSc4ccccc4)ccc32)cc1 | 0.796 | 
10 | CC(C)(C)Cc1c(-c2ccccc2)nc2ccc(Cl)cn12 | 9.57 | 
11 | O=C(/C=C/c1ccc(-c2ccccc2[N+](=O)[O-])o1)c1ccco1 | 11.1 | 
12 | COc1cc(OC)c(NC(=O)CN(C)S(=O)(=O)c2ccc(-c3ccc(=O)[nH]n3)s2)cc1Cl | 15.4 | 
13 | CCC(CO)n1c(SCc2cc([N+](=O)[O-])cc3c2OCOC3)nc2ccccc2c1=O (stereo not given) | 23.9 | 
14 | O=C1CS(=O)(=O)N(Cc2cccc(F)c2)c2ccc(Br)cc21 | 12.9 | 
15 | Cc1cc(/C=C2\SC(=S)NC2=O)c(C)n1-c1cccc(O)c1 | 5.93 | 
16 | Oc1ccc(NCc2cccc(OCc3ccccc3)c2)cc1 | 15.6 | 
17 | COc1ccc(CCNC(=O)CS(=O)(=O)Cc2nc(-c3ccc(C)cc3)oc2C)cc1OC | 1.01 | 
18 | COc1ccccc1[C@]1(C)ON(c2ccccc2C(F)(F)F)C1=O | 15.3 | 
19 | Clc1ccc(C(c2ccccc2)c2c[nH]c3ccccc23)s1 (stereo not given) | 24.5 | 
20 | Cc1cccc(N2CCN(C(=O)c3[nH]c(C(F)(F)F)nc3-c3ccccc3)CC2)c1C | 14.1 | 

Row | SMILES | activation [%] | Potency
21 | O=C(O)CC/C(=C/c1cccc(NC(=O)c2ccccc2Cl)c1)c1nc2ccccc2s1 |  | 100 µM (active)
22 | COc1cc(NC(=O)c2cc3nc(-c4ccccc4)cc(-c4ccccc4)n3n2)cc(OC)c1OC | 6.74 | 
23 | Cc1ccc(N=Cc2c(O)c3ccccc3n(C)c2=O)cc1 | 9.27 | 
24 | O=C(O)c1ccn2c(C(=O)c3ccc(Cl)cc3)c(-c3ccccc3)cc2c1 | -4.58 | 
25 | Cn1c(=O)c2c(-c3ccccc3Br)n(Cc3ccccc3)cc2n(C)c1=O | -6.08 | 
26 | COc1ccc(NC(=O)Cn2ncc(Cl)c(Cl)c2=O)cc1S(=O)(=O)N1CCOCC1 | 6.25 | 
27 | O=C(CSc1ccc(-c2ccco2)nn1)c1cccc([N+](=O)[O-])c1 | 8.99 | 
28 | COc1ccc(Nc2cc(C(=O)NCCCN3CCN(c4ccccc4F)CC3)c3ccccc3n2)c(OC)c1 | -5.39 | 
29 | Brc1cc2c(cc1CSc1ncccn1)OCO2 | 6.18 | 
30 | CC(NS(=O)(=O)OCC(Cl)(Cl)Cl)c1ccc(Br)cc1 (stereo not given) | 13.3 | 
31 | C=C(C)COc1ccc(-c2[nH]ncc2-c2ccccc2OC)c(O)c1 | 15.8 | 
32 | COc1cc2c(cc1OC)C(c1ccc(Cl)cc1)N(c1ccc(C)c(F)c1)C(=O)C2 (stereo not given) | 9.93 | 
33 | CC1=NN(c2cccc(C(=O)O)c2)C(=O)/C1=C\C=C/c1ccccc1 | 8.38 | 
34 | O=c1nc(/C=C/c2cccn2-c2ccc([N+](=O)[O-])cc2)cc(C(F)(F)F)[nH]1 | 8.12 | 
35 | COC(=O)[C@]12CCCCC=C1N(CCC1=CCCCC1)C(=O)[C@H](CC(=O)NCc1cccc(C(F)(F)F)c1)C2 | -1.92 | 
36 | CS(=O)(=O)c1ccc(C(=O)NCCN2C(=O)S/C(=C\c3cccnc3)C2=O)cc1[N+](=O)[O-] | -0.397 | 
37 | O=S(=O)(Nc1cc(Sc2ncn[nH]2)c(O)c2ccccc12)c1ccccc1 | 22.7 | 
38 | O=C(O)c1ccc(N/N=C/c2ccc(-c3ccccc3Cl)o2)cc1 | 1.56 | 
39 | Oc1c(Br)cc(Br)cc1CNc1cccc2cccnc12 | 16.8 | 
40 | CCC1=NN2C(=N)/C(=C/c3ccc(OS(=O)(=O)c4ccccc4)cc3)C(=O)N=C2S1 | 10.3 | 
